# PubChem BioAssay AID1159580 (chemical genetic matrix, 2015)
# In all, about 5,500 compounds went through this assay and about 2,000 (36%) were called active. Inconclusive results (about 18%) are left out. The list shows a part of the results. A number with no mark means an inactive call. No stated cut-off is given here; in the data, active means normalized growth mostly below about 0.91 (no sharp cut-off); inconclusive means no clear call, values can overlap the other calls; inactive means mostly above about 0.92.
# Experiment: chemical genetic growth profiling, strain panel (AID 1159580);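 further: tested at 20 µM; growth read once vehicle control cultures reached saturation at 30 °C; 1 = growth at the plate median or of vehicle wells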
# Conditions: growth OD
# [1] = S. cerevisiae deletion strains, locus YDL101C, strain DUN1, stronger effect = lower value
# [2] = S. cerevisiae deletion strains, locus YHR030C, strain SLT2, stronger effect = lower value
# [3] = S. cerevisiae deletion strains, locus YAL013W, strain DEP1, stronger effect = lower value
# [4] = S. cerevisiae deletion strains, locus YBR229C, strain ROT2, stronger effect = lower value
# [5] = S. cerevisiae deletion strains, locus YDR150W, strain NUM1, stronger effect = lower value
# [6] = S. cerevisiae deletion strains, locus YEL061C, strain CIN8, stronger effect = lower value
# [7] = S. cerevisiae deletion strains, locus YGR078C, strain PAC10, stronger effect = lower value
# [8] = S. cerevisiae deletion strains, locus YHR087W, strain rtc3, stronger effect = lower value
# [9] = S. cerevisiae deletion strains, locus YJR043C, strain POL32, stronger effect = lower value
# [10] = S. cerevisiae deletion strains, locus YJR075W, strain HOC1, stronger effect = lower value
# [11] = S. cerevisiae deletion strains, locus YLR039C, strain RIC1, stronger effect = lower value
# [12] = S. cerevisiae deletion strains, locus YLR058C, strain SHM2 (second series), stronger effect = lower value
# [13] = S. cerevisiae deletion strains, locus YLR085C, strain ARP6, stronger effect = lower value
# [14] = S. cerevisiae deletion strains, locus YLR262C, strain YPT6, stronger effect = lower value
# [15] = S. cerevisiae deletion strains, locus YML094W, strain GIM5, stronger effect = lower value
# [16] = S. cerevisiae deletion strains, locus YMR219W, strain ESC1, stronger effect = lower value
# [17] = S. cerevisiae deletion strains, locus YMR263W, strain SAP30, stronger effect = lower value
# [18] = S. cerevisiae deletion strains, locus YNL153C, strain GIM3, stronger effect = lower value
# [19] = S. cerevisiae deletion strains, locus YNL298W, strain CLA4 (second series), stronger effect = lower value
# [20] = S. cerevisiae deletion strains, locus YNL322C, strain KRE1, stronger effect = lower value
# [21] = S. cerevisiae deletion strains, locus YNR030W, strain Alg12, stronger effect = lower value
# [22] = S. cerevisiae deletion strains, locus YOL006C, strain TOP1, stronger effect = lower value
# [23] = S. cerevisiae deletion strains, locus YPL055C, strain LGE1, stronger effect = lower value
# [24] = S. cerevisiae deletion strains, locus YPL241C, strain CIN2, stronger effect = lower value
# [25] = S. cerevisiae deletion strains, locus YPR135W, strain CTF4, stronger effect = lower value
smiles,measurement,setting,value
O=C(NNc1ccc(I)cc1)c1cc(Cl)cc(Cl)c1,normalized growth,"S. cerevisiae deletion strains, locus YAR019C, strain CDC15, stronger effect = lower value",0.949
same,normalized growth,"S. cerevisiae deletion strains, locus YBL105C, strain PKC1, stronger effect = lower value",0.965
same,normalized growth,"S. cerevisiae deletion strains, locus YBR135W, strain CKS1, stronger effect = lower value",0.953
same,normalized growth,"S. cerevisiae deletion strains, locus YBR136W, strain MEC1, stronger effect = lower value",0.953
same,normalized growth,"S. cerevisiae deletion strains, locus YBR160W, strain CDC28, stronger effect = lower value",0.948
same,normalized growth,"S. cerevisiae deletion strains, locus YDL017W, strain CDC7, stronger effect = lower value",0.961
same,normalized growth,"S. cerevisiae deletion strains, locus YDL028C, strain MPS1, stronger effect = lower value",0.94
same,normalized growth,[1],0.987
same,normalized growth,"S. cerevisiae deletion strains, locus YDL108W, strain KIN28, stronger effect = lower value",0.943
same,normalized growth,"S. cerevisiae deletion strains, locus YDL132W, strain cdc53, stronger effect = lower value",0.95
same,normalized growth,"S. cerevisiae deletion strains, locus YDL214C, strain PRR2, stronger effect = lower value",0.88
same,normalized growth,"S. cerevisiae deletion strains, locus YDR052C, strain DBF4, stronger effect = lower value",0.952
same,normalized growth,"S. cerevisiae deletion strains, locus YDR054C, strain cdc34, stronger effect = lower value",0.955
same,normalized growth,"S. cerevisiae deletion strains, locus YDR226W, strain ADK1, stronger effect = lower value",0.929
same,normalized growth,"S. cerevisiae deletion strains, locus YDR477W, strain SNF1, stronger effect = lower value",0.731
same,normalized growth,"S. cerevisiae deletion strains, locus YER123W, strain YCK3, stronger effect = lower value",0.651
same,normalized growth,"S. cerevisiae deletion strains, locus YER133W, strain GLC7, stronger effect = lower value",0.909
same,normalized growth,"S. cerevisiae deletion strains, locus YFL009W, strain cdc4, stronger effect = lower value",0.938
same,normalized growth,"S. cerevisiae deletion strains, locus YFL029C, strain CAK1, stronger effect = lower value",0.956
same,normalized growth,"S. cerevisiae deletion strains, locus YFR003C, strain YPI1, stronger effect = lower value",0.967
same,normalized growth,"S. cerevisiae deletion strains, locus YFR019W, strain FAB1, stronger effect = lower value",0.767 (active)
same,normalized growth,"S. cerevisiae deletion strains, locus YFR028C, strain CDC14, stronger effect = lower value",0.931
same,normalized growth,"S. cerevisiae deletion strains, locus YGR040W, strain KSS1, stronger effect = lower value",0.809
same,normalized growth,"S. cerevisiae deletion strains, locus YGR052W, strain FMP48, stronger effect = lower value",0.832
same,normalized growth,"S. cerevisiae deletion strains, locus YGR092W, strain DBF2, stronger effect = lower value",0.78
same,normalized growth,[2],0.536 (active)
same,normalized growth,"S. cerevisiae deletion strains, locus YHR079C, strain IRE1, stronger effect = lower value",0.918
same,normalized growth,"S. cerevisiae deletion strains, locus YHR082C, strain KSP1, stronger effect = lower value",0.848
same,normalized growth,"S. cerevisiae deletion strains, locus YHR205W, strain SCH9, stronger effect = lower value",0.746
same,normalized growth,"S. cerevisiae deletion strains, locus YIL147C, strain SLN1, stronger effect = lower value",0.955
same,normalized growth,"S. cerevisiae deletion strains, locus YJL095W, strain BCK1, stronger effect = lower value",0.695
same,normalized growth,"S. cerevisiae deletion strains, locus YJL157C, strain FAR1, stronger effect = lower value",0.94
same,normalized growth,"S. cerevisiae deletion strains, locus YJR016C, strain ILV3, stronger effect = lower value",0.971
same,normalized growth,"S. cerevisiae deletion strains, locus YJR066W, strain TOR1 (second series), stronger effect = lower value",0.865
same,normalized growth,"S. cerevisiae deletion strains, locus YJR066W, strain TOR1, stronger effect = lower value",0.771
same,normalized growth,"S. cerevisiae deletion strains, locus YKL048C, strain ELM1, stronger effect = lower value",0.889
same,normalized growth,"S. cerevisiae deletion strains, locus YKL067W, strain YNK1, stronger effect = lower value",0.906
same,normalized growth,"S. cerevisiae deletion strains, locus YKL101W, strain HSL1, stronger effect = lower value",0.842
same,normalized growth,"S. cerevisiae deletion strains, locus YKL193C, strain SDS22, stronger effect = lower value",0.96
same,normalized growth,"S. cerevisiae deletion strains, locus YKL203C, strain TOR2, stronger effect = lower value",0.926
same,normalized growth,"S. cerevisiae deletion strains, locus YLR113W, strain HOG1, stronger effect = lower value",0.498 (active)
same,normalized growth,"S. cerevisiae deletion strains, locus YLR403W, strain SFP1, stronger effect = lower value",0.842
same,normalized growth,"S. cerevisiae deletion strains, locus YML070W, strain DAK1, stronger effect = lower value",0.849
same,normalized growth,"S. cerevisiae deletion strains, locus YMR001C, strain CDC5, stronger effect = lower value",0.953
same,normalized growth,"S. cerevisiae deletion strains, locus YMR205C, strain PFK2 (second series), stronger effect = lower value",0.904
same,normalized growth,"S. cerevisiae deletion strains, locus YMR277W, strain FCP1, stronger effect = lower value",0.931
same,normalized growth,"S. cerevisiae deletion strains, locus YNL006W, strain LST8, stronger effect = lower value",0.972
same,normalized growth,"S. cerevisiae deletion strains, locus YNL020C, strain ARK1, stronger effect = lower value",0.901
same,normalized growth,"S. cerevisiae deletion strains, locus YNL161W, strain CBK1, stronger effect = lower value",0.97
same,normalized growth,"S. cerevisiae deletion strains, locus YNL183C, strain NPR1, stronger effect = lower value",0.889
same,normalized growth,"S. cerevisiae deletion strains, locus YNL207W, strain RIO2, stronger effect = lower value",0.963
same,normalized growth,"S. cerevisiae deletion strains, locus YNL222W, strain SSU72, stronger effect = lower value",0.946
same,normalized growth,"S. cerevisiae deletion strains, locus YOL078W, strain AVO1, stronger effect = lower value",0.955
same,normalized growth,"S. cerevisiae deletion strains, locus YOL136C, strain PFK27, stronger effect = lower value",0.864
same,normalized growth,"S. cerevisiae deletion strains, locus YOR061W, strain CKA2, stronger effect = lower value",0.715
same,normalized growth,"S. cerevisiae deletion strains, locus YOR119C, strain RIO1, stronger effect = lower value",0.79
same,normalized growth,"S. cerevisiae deletion strains, locus YOR231W, strain MKK1, stronger effect = lower value",0.884
same,normalized growth,"S. cerevisiae deletion strains, locus YOR329C, strain SCD5, stronger effect = lower value",0.976
same,normalized growth,"S. cerevisiae deletion strains, locus YPL031C, strain PHO85, stronger effect = lower value",0.81
same,normalized growth,"S. cerevisiae deletion strains, locus YPL153C, strain RAD53, stronger effect = lower value",0.84
same,normalized growth,"S. cerevisiae deletion strains, locus YPL204W, strain HRR25, stronger effect = lower value",0.832
same,normalized growth,"S. cerevisiae deletion strains, locus YPL209C, strain IPL1, stronger effect = lower value",0.956
same,normalized growth,"S. cerevisiae deletion strains, locus YPL256C, strain CLN2, stronger effect = lower value",0.749 (active)
same,normalized growth,"S. cerevisiae deletion strains, locus YPR025C, strain CCL1, stronger effect = lower value",0.959
same,normalized growth,"S. cerevisiae deletion strains, locus YPR106W, strain ISR1, stronger effect = lower value",0.957
same,normalized growth,"S. cerevisiae deletion strains, locus YPR111W, strain DBF20, stronger effect = lower value",0.929
same,normalized growth,"S. cerevisiae deletion strains, strain NNK1, stronger effect = lower value",0.97
same,normalized growth,"S. cerevisiae deletion strains, strain TSCII, stronger effect = lower value",0.946
Cc1ccc(NC(=S)NCCO)c(C)c1,normalized growth,[3],1
same,normalized growth,[4],0.987
same,normalized growth,[1],1.01
same,normalized growth,[5],1
same,normalized growth,[6],0.99
same,normalized growth,[7],1.01
same,normalized growth,[2],1
same,normalized growth,[8],1.01
same,normalized growth,[9],0.997
same,normalized growth,[10],0.978
same,normalized growth,[11],1.01
same,normalized growth,[12],0.996
same,normalized growth,[13],1
same,normalized growth,[14],1
same,normalized growth,[15],1.01
same,normalized growth,[16],1
same,normalized growth,[17],1
same,normalized growth,"S. cerevisiae deletion strains, locus YNL128W, strain TEP1, stronger effect = lower value",1
same,normalized growth,[18],1
same,normalized growth,[19],1.02
same,normalized growth,[20],0.98
same,normalized growth,[21],0.986
same,normalized growth,[22],1.03
same,normalized growth,[23],1.01
same,normalized growth,[24],0.945
same,normalized growth,[25],1.03
COCCCNC(=S)Nc1ccc(C)cc1C,normalized growth,[3],0.985
same,normalized growth,[4],0.974
same,normalized growth,[1],0.968
same,normalized growth,[5],0.966
same,normalized growth,[6],1.01
same,normalized growth,[7],0.98
same,normalized growth,"S. cerevisiae deletion strains, locus YGR229C, strain SMI1, stronger effect = lower value",0.986
same,normalized growth,[2],0.974
same,normalized growth,[8],1.04
same,normalized growth,"S. cerevisiae deletion strains, locus YJL187C, strain SWE1, stronger effect = lower value",0.993
same,normalized growth,[9],0.977
same,normalized growth,[10],1
same,normalized growth,[11],0.975
same,normalized growth,[12],0.982
same,normalized growth,[13],0.921
same,normalized growth,[14],0.961
same,normalized growth,[15],1
same,normalized growth,[16],0.99
same,normalized growth,[17],0.999
same,normalized growth,[18],0.986
same,normalized growth,[19],0.97
same,normalized growth,[20],0.981
same,normalized growth,[21],1
same,normalized growth,[22],0.923
same,normalized growth,[23],1.01
same,normalized growth,[24],0.973
same,normalized growth,[25],0.917
same,normalized growth,"S. cerevisiae strains, strain wild type, stronger effect = lower value",0.987
